# Experiments:
# Test in all cases: PBM binding z-score (relative to random genomic background probes); higher = stronger binding; sequences stand for … in GC…GCGATTGACAGCGTAGAATGAAGG
# [1] = tested on: FXR:RXRa (NR concentration 270 nM, RXRa partner concentration 90 nM)
# Summary of the method: (§1)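 Custom Agilent 4×180K protein-binding microarrays carried double-stranded probes, each with a 34-nt variable region. These regions held direct-repeat seeds, single-nucleotide variants, half-site ablations and random human genomic background sequences. Ligand-free nuclear receptor dimers were incubated on the arrays for 1 h, antibodies against each partner (one per run) detected binding, and scanned fluorescence was regression-normalized. Binding z-scores take the random background probes as reference.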
# [2] = tested on: LXRa:RXRa (NR concentration 270 nM, RXRa partner concentration 90 nM)
# Summary of the method: as §1
# [3] = tested on: LXRa homodimer (NR concentration 270 nM)
# Summary of the method: as §1
# [4] = tested on: LXRb:RXRa (NR concentration 270 nM, RXRa partner concentration 90 nM)
# Summary of the method: as §1
# [5] = tested on: LXRb homodimer (NR concentration 270 nM)
# Summary of the method: as §1
# [6] = tested on: PPARa:RXRa (NR concentration 270 nM, RXRa partner concentration 90 nM)
# Summary of the method: as §1
# [7] = tested on: PPARg:RXRa (NR concentration 180 nM, RXRa partner concentration 90 nM)
# Summary of the method: as §1
# [8] = tested on: PPARg:RXRa 270nM:90nM, anti-RXR (NR concentration 270 nM, RXRa partner concentration 90 nM)
# Summary of the method: as §1
# [9] = tested on: PPARg:RXRa 30nM:10nM, anti-RXR (NR concentration 30 nM, RXRa partner concentration 10 nM)
# Summary of the method: as §1
# [10] = tested on: PPARg:RXRa 90nM:30nM, anti-RXR (NR concentration 90 nM, RXRa partner concentration 30 nM)
# Summary of the method: as §1
Sequence,PBM binding z-score [1],PBM binding z-score [2],PBM binding z-score [3],PBM binding z-score [4],PBM binding z-score [5],PBM binding z-score [6],PBM binding z-score [7],PBM binding z-score [8],PBM binding z-score [9],PBM binding z-score [10]
TTACCAAGGTGAAAGGCCGTTGATGCACGCCTTG,0.494,0.431,-0.517,0.397,-0.951,2.49,3.77,4.98,2.95,4.9
GCGACTGGGGCAAAGCAGGTTACCATGAGGTTGG,0.529,0.0146,-0.506,0.0618,-0.859,1.1,1.18,1.05,-0.313,0.335
ATATGTCGGTTAGCTGGGGTCATTCAGACTAGGC,3.68,4.3,2.96,4.36,1.24,4.39,1.86,2.65,0.599,1.75
TTACCAAAGTGAAGGTCGTTGATCCCTCTGTAGA,2.06,2.07,-0.0239,1.33,-0.489,1.15,-0.21,0.882,0.58,0.768
CCTAGTTGCTCAAGGTCACACACGCTATAGGTAC,4.3,4.59,4.23,3.72,1.6,3.98,2.13,2.77,0.986,1.95
ATCTCTAGGTAATACTCAGTTCAGTGAAGAACGC,0.748,1.03,1.19,0.468,1.55,0.541,0.424,0.567,0.572,0.52
GATACAGGGTCAAGGCCATAGTACGCGTATTGAT,6.45,4.12,0.059,3.75,0.018,5.51,6.08,5.45,2.63,4.43
GCGCCTGGGGCATCAGCAGGTTACCATAACTTAA,-0.344,-0.299,-0.446,0.294,-1.19,0.454,0.0238,-0.488,-0.952,-0.927
ATCTCTAGGTAACAAGTTCAGTAAAAGAGAGGAC,0.872,1.08,1.01,0.953,1.1,1.81,1.76,2.11,0.675,1.82
TAGCCTAGGCCAGATCGGGCCAGTATACGCTATA,-0.616,-1.17,-0.865,-1.22,-1.15,-1.12,0.0311,-1.24,-0.873,-1.05
CGAACTAGGTCAGAACAGGACAGTGAAGGATGAT,1.69,0.689,-0.0376,0.189,-0.174,2.78,4.94,4.45,1.53,3.44
TCAGACAGGTGAAGGTAACTAAGGTACGCAGTCG,1.03,2.57,-0.132,1.44,-0.0558,1.51,0.892,2.34,3.8,3.21
TCGAGTAGGTTACCAATGAGGCATTCAGCTTTCT,0.0141,0.677,-0.666,0.0718,-1.38,1,0.215,1.15,1.28,1.22
TCGAGTAGGTTACCAATGGGGCATTGAGCTTTCT,0.162,1.38,-0.99,0.479,-1.11,0.992,0.256,1.26,1.03,1.16
TCTTGTAGATCCAGCAGGTTAAGAAAGCCTGAGT,0.108,0.186,-0.293,0.284,-0.208,0.342,-0.483,1.03,2.62,1.84
ACTATTAGTTGACTTAGGGCAGCCGATACGACGC,-0.0135,-0.0603,0.0917,-0.372,0.721,-0.383,0.697,0.151,-0.128,0.0745
TCATATAGGTAAATGCTTGGTGAAAGTCCGATCT,0.688,0.994,0.23,0.824,-0.0277,1.12,0.522,2.24,3.68,2.72
CCTAGCAGGCCAATCTCGGTCACTCAAGGCTTGA,0.604,2.68,0.339,-0.0855,-0.585,0.406,-0.312,-0.384,-1.26,-0.439
TCTTGTAGATCAATAGAGGTTAACAAAGTGCGCT,0.932,4.21,0.47,2.29,0.171,2.18,0.373,1.66,2.57,2
CCTAGCAGGCCAATCTGCGTCACTCAAGGCTTGA,-0.461,-0.378,-0.462,-0.429,-0.0755,-0.332,-0.41,-1.08,-1.19,-1.21
CCGACTGGGGCAAGGTTAGCATAACGCACAGCCA,-0.312,-0.11,-0.322,-0.208,-1.24,1.23,2.6,3.06,0.844,2.39
TCTTGTAGATCAACAGGAGGTTGAGAAAGATCGA,-0.0264,-0.201,-0.188,-0.211,-0.144,0.467,-0.1,1.33,2.81,2.24
AGAACAAGGGCACGCTGAGTTGATAGCAGAGTAG,0.401,0.296,-0.369,-0.0707,-0.878,1.38,1.28,0.671,0.364,0.255
AATACCGGGTCATCGTAGGCCAGAGTACGCACAG,6.17,5.51,1.68,3.93,0.968,5.4,5.83,5.07,2.01,3.89
CGTCCAAGGTCAAGGTCAGTGCAAGAGACTCGAA,7.47,5.77,1.19,4.77,0.528,5.84,6.07,6.18,2.4,5.09

# Source: the supplement of paper PMC6555819
